Source: publication PMC10726135, “HNF4α isoforms regulate the circadian balance between carbohydrate and lipid metabolism in the liver”
In all, about 18,000 sequences were measured (“log2 normalized intensity”: median about 0.39, highest 2% from about 6.6 on). This is one part of a sample in which the highest values are shown more often than they occur.

Target: T1, HNF4alpha2 (COS-7 nuclear extract) (Homo sapiens, UniProt P41235 1-474)
T1 sequence: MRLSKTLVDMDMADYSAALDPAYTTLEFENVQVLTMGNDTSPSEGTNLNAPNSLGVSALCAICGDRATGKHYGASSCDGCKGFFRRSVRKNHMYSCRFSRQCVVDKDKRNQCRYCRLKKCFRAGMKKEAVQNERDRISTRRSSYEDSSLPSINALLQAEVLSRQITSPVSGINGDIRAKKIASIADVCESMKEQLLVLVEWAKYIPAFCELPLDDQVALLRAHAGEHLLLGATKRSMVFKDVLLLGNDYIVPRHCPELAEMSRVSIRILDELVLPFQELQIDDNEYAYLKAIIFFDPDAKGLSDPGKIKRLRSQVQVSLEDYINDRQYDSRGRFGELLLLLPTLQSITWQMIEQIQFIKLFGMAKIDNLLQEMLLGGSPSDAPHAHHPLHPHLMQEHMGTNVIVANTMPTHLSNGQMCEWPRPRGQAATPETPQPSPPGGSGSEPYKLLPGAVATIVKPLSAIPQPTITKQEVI
Test: protein-binding microarray; COS-7 nuclear extract on double-stranded Agilent 4x180k PBM; binding buffer, salt, pH and temperature not given in the material; high values mean tight binding
Conditions: chain copies: 2; label: 3' end of strand 1 on the slide; dsDNA, one strand shown
Method in brief: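 Nuclear extracts came from COS-7 cells transiently transfected by CaPO4 with a human HNF4α isoform expression vector. They were applied to a custom Agilent SurePrint G3 4x180k array of ~60-nt oligonucleotides, made double-stranded, with ~44,000 test sequences spotted in quadruplicate. Bound HNF4α was imaged at 2-µm resolution on an Agilent G2565CA scanner. Binding signal was taken as background-corrected, normalized gProcessedSignal from Agilent software.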

| Sequence | binding signal [log2 normalized intensity] |
| --- | --- |
| GGGTGGTGGTTACCGGCAGAGGCTGCAGAGGCCTAGGGAGATTAGAGTATCGGTCGA | 0.249 |
| CAGGGAGCCCTTATATCCACATGGGTCCAAGCCTAGGGAGATTAGAGTATCGGTCGA | 2.29 |
| ACTTTGCCCTTTTTTTCTCTCCCCTTTTAAGCCTAGGGAGATTAGAGTATCGGTCGA | 2.54 |
| CTTTAGGACTTTGAACCTTGGGTCTGTAATGCCTAGGGAGATTAGAGTATCGGTCGA | 6.04 |
| CAAATAAAGTTTGAGGAGAGTCAAAGGTTAGCCTAGGGAGATTAGAGTATCGGTCGA | 3.24 |
| AAAGTCCATATTCTTTGTTTGGATGCCAAAGCCTAGGGAGATTAGAGTATCGGTCGA | 1.58 |
| GGGTATGAATTTAACCTTTGCTCTCTGAAAGCCTAGGGAGATTAGAGTATCGGTCGA | 5.68 |
| CATCCTCATTGCCTCTGGGCTTTGATGGACGCCTAGGGAGATTAGAGTATCGGTCGA | 1.64 |
| CAGCCTTTGGACTTTGAACTGCAACATCAGGCCTAGGGAGATTAGAGTATCGGTCGA | 8.26 |
| AAAGTCTTTCTCTTTCAAGATAACAAGGCAGCCTAGGGAGATTAGAGTATCGGTCGA | 1.37 |
| GGTCTCCTTGCCCCACCCCCCACCCCAGAAGCCTAGGGAGATTAGAGTATCGGTCGA | 6.86 |
| TTTTTTCAAGTGTTAGCTGTTTCCAAATATGCCTAGGGAGATTAGAGTATCGGTCGA | 1.42 |
| CCTCGAGGCAACCTTTGACCTGGTACTATGGCCTAGGGAGATTAGAGTATCGGTCGA | 6.02 |
| TGGACTTTGATCCTGATGACTGCAGAGCTTGCCTAGGGAGATTAGAGTATCGGTCGA | 5.26 |
| GGGTTTGTTTTTTGCCCTTTGTACCCACACGCCTAGGGAGATTAGAGTATCGGTCGA | 7.67 |
| AAGTGACCCTGGTCTTTGCCCTTTCCTAGAGCCTAGGGAGATTAGAGTATCGGTCGA | 3.39 |
| AACTACAGTTGACCTTTGAACACCACAAGTGCCTAGGGAGATTAGAGTATCGGTCGA | 7.56 |
| GAGAAGTGAACTTTGCCCTCTCTTTCTGGAGCCTAGGGAGATTAGAGTATCGGTCGA | 7.55 |
| CTTCTTTGAAAGTTTGGTGGACTTTGGCCGGCCTAGGGAGATTAGAGTATCGGTCGA | 9.62 |
| CCAAACAGAACAAAGTCCAGTAAGGACAGTGCCTAGGGAGATTAGAGTATCGGTCGA | 2.51 |
| TTCAAAGGACAGACTTTGGACCTGGCCCTCGCCTAGGGAGATTAGAGTATCGGTCGA | 5.66 |
| GATCAAAGGTCGGTTTTAGGACAACATGAGGCCTAGGGAGATTAGAGTATCGGTCGA | 4.52 |

| Sequence | binding signal [log2 normalized intensity] |
| --- | --- |
| TGAAGCGACCCCTCGAGGCAACCTTTGACCGCCTAGGGAGATTAGAGTATCGGTCGA | 8.54 |
| ACTACCTCTTTAGGCTGGACTCTGACCCATGCCTAGGGAGATTAGAGTATCGGTCGA | 6.75 |
| TTTATGACCTTTGACTGCAGAAGATAAGAAGCCTAGGGAGATTAGAGTATCGGTCGA | 3.94 |
| TGCTCTCTCATGCCCTTTGCCTCCCTGCATGCCTAGGGAGATTAGAGTATCGGTCGA | 3.45 |
| AGGTCAAAGTGCAACTACAAGGAGCAGCCTGCCTAGGGAGATTAGAGTATCGGTCGA | 3.48 |
| TTGACCTTTGGCCAAGGGCAGTGTTTGCCCGCCTAGGGAGATTAGAGTATCGGTCGA | 5.35 |
| CTCCTGGACTTTGGTCTCATGGGCCTAAACGCCTAGGGAGATTAGAGTATCGGTCGA | 4.65 |
| TTGAGCTGGATGACCTTTGTCCTGGCACAAGCCTAGGGAGATTAGAGTATCGGTCGA | 7.13 |
| CAAAGTTCAAGGTCCAGCCTACCCACCCACGCCTAGGGAGATTAGAGTATCGGTCGA | 4.66 |
| CTTTGGACTTTTGAACTAAGGCTGGAATGAGCCTAGGGAGATTAGAGTATCGGTCGA | 2.92 |
| TTCCATTGAAGCAGAGTGTCCCATATCACAGCCTAGGGAGATTAGAGTATCGGTCGA | 0.724 |
| TGCACTTTGACCGCTCATTTGATCCTCACAGCCTAGGGAGATTAGAGTATCGGTCGA | 3.87 |
| TCCTCAGGGAATTTCTAGGTTTGATCTTTGGCCTAGGGAGATTAGAGTATCGGTCGA | 2.95 |
| TGCTTATCAGTGTACCTGTCCCTACTCAATGCCTAGGGAGATTAGAGTATCGGTCGA | 0.371 |
| TGGACTTTGGTCCTGGTCAGACTTGCCACGGCCTAGGGAGATTAGAGTATCGGTCGA | 4.5 |
| AAAGGGACTCATCTCCAAACGAGACTTTGGGCCTAGGGAGATTAGAGTATCGGTCGA | 1.6 |
| AAGCCCTTCTTCTGGAGCCTCAGTAAGTTTGCCTAGGGAGATTAGAGTATCGGTCGA | 0.629 |
| TTCAAATTCTTTGCCATGACCTTTGAAGCCGCCTAGGGAGATTAGAGTATCGGTCGA | 6.75 |
| CCACTCTTTTTTAGACTTTGACCTCCATATGCCTAGGGAGATTAGAGTATCGGTCGA | 7.61 |
| GTGATGACCCCATACTTCAGCAATTTCTTAGCCTAGGGAGATTAGAGTATCGGTCGA | 1.12 |
| ATCCTTATCTTGTAGAAAAGTGCATGGATTGCCTAGGGAGATTAGAGTATCGGTCGA | 0.836 |
